The record followed here is PubChem BioAssay (NCI).

About 79,000 compounds went through this panel and 15% of them were active in at least one assay; those are over-represented in the sample as a whole. Values without a mark were called inactive. The source made the active and inactive calls. Rule as the data show it: active = growth inhibition above about 70%; inactive = the rest. Where a SMILES comes first, the peptide text is derived from it. Bridges are numbered along the chain shown (N, C = ends). Roman numbers before positions name the chains, in order.

Test [1] is described as follows: NCI Yeast Anticancer Drug Screen. Data for the rad50 strain (AID 155).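 Also: 0% = growth of vehicle-only cultures of the same strain.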 The conditions noted are these: S. cerevisiae rad50 strain growth inhibition; at 50.0 µM; active compounds read high. In outline: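 Genetically altered yeast (DNA repair pathway); compound treatment; growth inhibition vs vehicle ctrl.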
The nature of test [2]: NCI Yeast Anticancer Drug Screen. Data for the mec2-1 strain (AID 157). The conditions noted are these: S. cerevisiae mec2-1 strain, at 50.0 µM, active compounds read high. The method, boiled down: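 Cells of the genetically defined mec2-1 yeast strain are incubated with test compound. Inhibition of growth is calculated against vehicle-treated controls.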
Test [3] in a line: NCI Yeast Anticancer Drug Screen. Data for the sgs1 mgt1 strain (AID 161).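 Also: 0% = growth of cultures given vehicle only.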 The conditions noted are these: S. cerevisiae sgs1 mgt1 strain, at 50.0 µM, active compounds read high. The method, boiled down: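 Genetically altered yeast, compound exposure, growth inhibition relative to vehicle.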
A short description of test [4]: NCI Yeast Anticancer Drug Screen. Data for the cln2 rad14 strain (AID 165).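 Also: 0% = growth equal to vehicle treated cultures.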 The conditions noted are these: S. cerevisiae cln2 rad14 strain, at 50.0 µM, active compounds read high. In outline:
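The screen exposed genetically defined yeast (cln2 rad14) to test compounds and scored growth inhibition relative to vehicle-treated controls.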

Test [5] can be described thus: NCI Yeast Anticancer Drug Screen. Data for the bub3 strain (AID 167). As to conditions: S. cerevisiae bub3 mutant strain, at 50.0 µM, active compounds read high. In outline:
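Yeast carrying a defined mutation is treated with each compound, and growth is compared with that of vehicle-exposed cells to give inhibition.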

The nature of test [6]: NCI Yeast Anticancer Drug Screen. Data for the mlh1 rad18 strain (AID 175). As to conditions: S. cerevisiae mlh1 rad18 strain growth inhibition; at 50.0 µM; active compounds read high. In outline: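 Compound-treated yeast growth, normalised to vehicle controls. Strain bears defined DNA repair mutations.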

As for `CC12CCC(=O)C=C1CCC1C2CCC2(C)C1CCC2(O)C(=O)Cn1c(=O)cc[nH]c1=O` (centres undefined), the growth inhibition in test [1] is 10.3%; in test [2], 4.65%; in test [3], 1.5%; in test [4], 14.7%; in test [5], -2.7%; in test [6] it was 11.5%.

For `CCOC(=O)C12CCCC1(O)N(NC(=O)OC(C)(C)C)C(C)=C2C(=O)OC` (centres undefined), the growth inhibition was -7.85% in test [1]; 15.1% in test [2]; -2.6% in test [3]; -43.2% in test [4]; -7.5% in test [6].

Regarding `CC(C)(C)CC(C)(C)N1CNC(=S)NC1`, the growth inhibition in test [1] was 19%; in test [2] it was -1.95%; in test [3], 18.3%; in test [4] it was 10.8%; in test [6], 16.8%.

On to `Cc1ccc2c(c1)[nH]c(=S)n2C=C1C(=O)CC(C)(C)CC1=O`, for which the growth inhibition in test [1] is -40%; in test [2], -63.3%; in test [3], -33.8%; in test [4], 9.05%; in test [6], -9.25%.

Regarding `COC(=O)C1CCC(=O)N1C(c1ccc(OC)cc1)c1ccc(OC)cc1` (centres undefined), the growth inhibition in test [1] was -26.6%; in test [2] it was 25.6%; in test [3], 13.4%; in test [4], 12.6%; in test [6], 6.7%.

Consider `COc1cc2c(cc1C(CC(C)=O)c1cc(OC)c(OC)c(OC)c1)OCO2` (centres undefined), for which the growth inhibition in test [1] was -11.6%; in test [2], -10.2%; in test [3], -12%; in test [4], -5.3%; in test [5], 11%; in test [6] it was -6.15%.

Turning to `CCc1cn(C2CC(CO)C(CO)S2)c(=O)[nH]c1=O` (centres undefined), the growth inhibition in test [1] is -5.5%; in test [2] it was -33%; in test [3] it was 7.85%; in test [4], -6.4%; in test [5] it was -8.55%; in test [6], -6.7%.

Consider `COC(=O)/C(=N\NC(=S)NN)C(C(=O)C(=O)Nc1ccccc1C(N)=O)c1nc2ccccc2[nH]c1=O` (centres undefined), for which the growth inhibition in test [1] was 24.9%; in test [2] it was 6.9%; in test [3], 14.9%; in test [4] it was -42.5%; in test [6], 23.1%.

In the case of `O=C(NC(=O)c1c(F)cccc1F)Nc1ccc(C(O)(C(F)(F)F)C(F)(F)F)cc1`, the growth inhibition in test [1] was -33.2%; in test [2], 14.5%; in test [3] it was 10.2%; in test [4], 24.1%; in test [6], 3.55%.

`CCOC(=O)C(C)(C(=O)OCC)C(C)Cc1cccc2ccccc12` (centres undefined): the growth inhibition is -12.6% in test [1]; 0.95% in test [2]; -4.45% in test [3]; -31.4% in test [4]; -3.6% in test [6].

Regarding `CN(C)C(=O)C1CCC(CC2CCCCC2)CC1` (centres undefined), the growth inhibition is 99.1% (active) in test [1]; 99.2% (active) in test [2]; 99% (active) in test [3]; 96.3% (active) in test [4]; 80.9% (active) in test [6].

For the compound `C(=C1\CCC/C(=C/c2ccccc2)C1=NNc1ccccc1)/c1ccccc1`, the growth inhibition is 19.7% in test [1]; 2.35% in test [2]; 6.45% in test [3]; 18.1% in test [4]; 24.1% in test [6].

Turning to `O=C(O)C1CCCCN1/N=C/c1cccc([N+](=O)[O-])c1` (centres undefined), the growth inhibition was 36% in test [1]; 11.9% in test [2]; 22% in test [3]; 1.3% in test [4]; 11.9% in test [6].

For the compound `Oc1cccc(C(c2ccccc2)c2ccccc2)c1`, the growth inhibition is -0.6% in test [1]; 0.3% in test [2]; -5.5% in test [3]; -11.1% in test [4]; -3.95% in test [6].

For the compound `N#CC1CCCC/C1=N/NC(N)=O` (centres undefined), the growth inhibition in test [1] was -11.9%; in test [2] it was -6.65%; in test [3], -13.6%; in test [4] it was -6.05%; in test [6], -6%.

For `CCN(CC)CCOC(=O)c1ccc(NC(=O)OCCC(C)OC(=O)Nc2ccc(C(=O)OCCN(CC)CC)cc2)cc1` (centres undefined), the growth inhibition was -1.55% in test [1]; 1.2% in test [2]; -1.65% in test [3]; -4.4% in test [4]; 11.9% in test [6].

On to `FC1(F)ON2CCc3ccccc3C2[C@H]1c1ccccc1` (some centres undefined), for which the growth inhibition in test [1] is 13.3%; in test [2], 14.7%; in test [3] it was 10.2%; in test [4], 10%; in test [5] it was 22.4%; in test [6], -50%.

As to `C=CCOC(=O)CCCCC`, the growth inhibition in test [1] is 5%; in test [2] it was -2.7%; in test [3], 2.65%; in test [4], 7.9%; in test [6], 0.75%.

In the case of `COC1(C)CNc2ccccc2C(=O)N1` (centres undefined), the growth inhibition in test [1] is 6.65%; in test [2], -7.4%; in test [3], 22.9%; in test [4] it was 19.1%; in test [6] it was 6.55%.

For `COc1ccc(CCn2cnn3c(=O)c4ccccc4nc3c2=O)cc1OC`, the growth inhibition in test [1] was -24%; in test [2], -29.9%; in test [3], -9.1%; in test [4], -0.8%; in test [6], -20.9%.

Take `ClC1=C(Cl)C2(Cl)CC1(Cl)C1CCCCC12` (centres undefined): the growth inhibition was 18.9% in test [1]; -10.4% in test [2]; 21.4% in test [3]; -17.4% in test [4]; -10.6% in test [6].

As for `C[Si](C)(C)c1ccc(-c2ccccc2)cc1`, the growth inhibition is 20.1% in test [1]; -8.65% in test [2]; 2.25% in test [3]; -61.7% in test [4]; -18.4% in test [6].

Take `C/C=C/C(=O)OCCOc1ccccc1-c1ccccc1`: the growth inhibition in test [1] was 15.5%; in test [2], 16.3%; in test [3], 4.35%; in test [4], -16.3%; in test [6] it was 20.1%.

Turning to `CNc1ccc(O)cc1`, the growth inhibition in test [1] was 3.6%; in test [2], 6.9%; in test [3] it was 5.75%; in test [4], -24.4%; in test [6], 15.4%.

`O=C(c1ccccc1)c1ccccc1-c1nc2ccccc2c(=O)o1`: the growth inhibition was 11.8% in test [1]; -6.65% in test [2]; 1.65% in test [3]; 29.9% in test [4]; -0.8% in test [6].

As to `COc1ccc2c(c1OC)C1=NCCc3cc4c(cc3C1(OC)C2=O)OCO4` (centres undefined), the growth inhibition is -7.15% in test [1]; 0.75% in test [2]; 7.05% in test [3]; 16.8% in test [4]; -1.2% in test [6].

On to `Cn1nc(-c2ccc(Cl)c(Cl)c2)[n+]([O-])c2c(=O)n(C)c(=O)nc1-2`, for which the growth inhibition in test [1] was 88.8% (active); in test [2] it was 92.1% (active); in test [3], 88.8% (active); in test [4], 89% (active); in test [6] it was 91.3% (active).

Regarding `CCCCCCCCCCC/C=N\[N+](C)(C)C`, the growth inhibition in test [1] is 98.3% (active); in test [2], 99.3% (active); in test [3] it was 98.7% (active); in test [4] it was 96.8% (active); in test [6], 98.2% (active).

Turning to `COC(=O)c1ccccc1N(C)C(=O)c1cc(OC)c(OC)c(OC)c1`, the growth inhibition in test [1] was -27.4%; in test [2], -37%; in test [3], -5.75%; in test [4], -11.1%; in test [6] it was -8.85%.

Turning to `O=C(O)/C=C/C(=O)Nc1cc(Cl)cc2c1-c1c(Cl)cc(Cl)cc1C2=O`, the growth inhibition in test [1] was 30.9%; in test [2], 8.95%; in test [3], 31.6%; in test [4], -52.6%; in test [6], 4.25%.

As to `CCCCNC(=O)OCCN=c1c2ccccc2ccc2ccccc12`, the growth inhibition in test [4] is 2.8%.

On to `CCN(CC)c1ccc(/C=C\c2c(C)cnc3ccccc23)cc1`, for which the growth inhibition in test [1] is 8.85%; in test [2], 10%; in test [4] it was -24.4%; in test [6], -9.45%.

Take `CC(C)CC(NC(=O)C(N)CSSCC(N)C(=O)NC(CC(C)C)C(=O)O)C(=O)O` (stereo not drawn) (I: H-Cys-Leu-OH / II: H-Cys-Leu-OH; disulfide I:1-II:1; configuration not given here): the growth inhibition in test [1] was -10.6%; in test [2], -6.85%; in test [4], -23.1%; in test [5] it was -1.25%; in test [6], -6.9%.

Consider `CCCCCCCCCCCC1=C(O)C(=O)C(I)=C(O)C1=O`, for which the growth inhibition in test [1] is 63.2%; in test [2] it was 58.5%; in test [4], 51.3%; in test [5], 14.4%; in test [6], 54.7%.
